The values below are quoted from earlier work in PubChem BioAssay AID977611.

Out of some 3,900 compounds screened, about 3,900 (100%) were called active. No cut-off is given here; in the data, nearly all actives have Kd up to about 4200 µM. So high a share suggests a set chosen from earlier hits. The list shows a part of the results. Where a SMILES comes first, the peptide text is derived from it. Square brackets hold non-standard residues; d marks the D form. Residues, ends and D or L forms follow the SMILES beside them. Peptide text beside a SMILES is read from it. [ ]: non-standard residue; d: D form. The star is where a group is joined. Lys(Me3) = C[N+](C)(C)CCCC[C@H](N)C(=O)O; Orn(CH(NH2)2) = NC(N)NCCC[C@H](N)C(=O)O; X1 = C[C@H](Cc1ccc(O)cc1)N*; Leu(ol) = CC(C)C[C@H](N)CO

The nature of this series: PubChem AID 977611. To be noted: PDB protein-ligand complexes, literature Kd.

`CC[C@H](C)[C@H](N)C(=O)N[C@@H](CCC(N)=O)C(=O)N1CCC[C@H]1C(=O)N1CCC[C@H]1C(=O)N1CCC[C@H]1C(=O)N[C@H](C(=O)N[C@@H](CC(N)=O)C(=O)N[C@@H](CCCNC(N)N)C(=O)N[C@@H](CC(N)=O)C(=O)N[C@@H](CC(C)C)C(=O)N[C@@H](CCCCN)C(=O)N1CCC[C@H]1C(=O)N[C@@H](CC(=O)O)C(=O)N[C@H](C=O)CCCNC(N)N)C(C)C` (H-IQPPPVN[Orn(CH(NH2)2)]NLKPD[Orn(CH(NH2)2)]-aldehyde): the Kd (protein: GROWTH FACTOR RECEPTOR-BOUND PROTEIN 2 SH3 DOMAIN, PDB entry 2vwf) is 8.7 µM (active). Turning to `CN1C=CN(CCCN2c3ccccc3Sc3ccc(C(F)(F)F)cc32)C=C1`, the Kd (protein: human calmodulin (CaM), PDB entry 1ctr) is 1 µM (active). On to `COC(=O)c1cc(N)cc(-c2c(C)noc2C)c1`, for which the Kd (protein: ATPase family AAA domain-containing protein 2 ATAD2A bromodomain, PDB entry 4tte) was 202 µM (active). Take `Cn1cc(O[C@@H]2O[C@H](CO)[C@H](O)[C@H](O)[C@H]2O)c2ccccc21`: the Kd (protein: PA-I galactophilic lectin, PDB entry 4ljh) is 19.4 µM (active).

For the compound `CC(=O)NCCCC[C@H](NC(=O)[C@@H](NC(=O)CNC(=O)CNC(=O)[C@@H](NC(=O)[C@@H](N)CO)[C@@H](C)O)C(C)C)C(=O)N[C@@H](CCCCN)C(=O)N1CCC[C@H]1C(=O)N[C@@H](Cc1cnc[nH]1)C(=O)N[C@@H](CCCNC(N)N)C(=O)N[C@@H](Cc1ccc(O)cc1)C(=O)N[C@@H](CCCCN)C(=O)N[C@@H](CS)C(=O)O`, the Kd (protein: Histone acetyltransferase PCAF, PDB entry 2rnx) is 402 µM (active). As to `CC(C)[C@H](NC(=O)CNC(=O)CNC(=O)[C@@H](NC(=O)[C@H](C)N)[C@@H](C)O)C(=O)N[C@@H](CCCC[N+](C)(C)C)C(=O)N[C@@H](CCCCN)C(=O)N1CCC[C@H]1C(=O)N[C@@H](Cc1cnc[nH]1)C(=O)N[C@@H](CCCNC(N)N)C(=O)N[C@H](C)Cc1ccc(O)cc1` (H-ATGGV[Lys(Me3)]KPH[Orn(CH(NH2)2)]-X1), where the note is “protein: PHD finger protein 1, PDB entry 2m0o”, the Kd is 4.2 µM (active).

For the compound `CC[C@H](C)[C@H](NC(=O)[C@H](Cc1cnc[nH]1)NC(=O)[C@@H](NC(=O)[C@H](CCCNC(N)N)NC(=O)[C@H](CCCCN)NC(=O)[C@@H](N)CCCNC(N)N)[C@@H](C)CC)C(=O)NCC(=O)N1CCC[C@H]1C(=O)NCC(=O)N[C@@H](CCCNC(N)N)C(=O)N[C@@H](C)C(=O)N[C@@H](Cc1ccccc1)C(=O)N[C@@H](Cc1ccc(O)cc1)C(=O)N[C@@H](C)C(=O)N[C@H](C=O)[C@@H](C)O`, the Kd (protein: anti-HIV-1 Fab 537-10D, PDB entry 3ghe) was 1.3 µM (active).

As to `O[C@@H]1[C@H](O)[C@@H](O[P+](O)(O)O)[C@H](O[P+](O)(O)O)[C@@H](O)[C@@H]1O[P+](O)(O)O`, the Kd was 0.00282 µM (active) (protein: Ligand-Binding Domain of rat InsP3 Receptor, PDB entry 3t8s) and 9.4 µM (active) (protein: Rabphilin-3A, PDB entry 4np9). Take `Nc1ncnc2c1ncn2[C@@H]1O[C@@H]2CO[P+](O)(O)O[C@@H]3[C@H](O)[C@@H](CO[P+](O)(O)O[C@H]2[C@H]1O)O[C@H]3n1cnc2c1NC(N)NC2=O` (some centres undefined): the Kd is, setting by setting: (protein: Stimulator of interferon genes protein, PDB entry 4ksy) 0.00379 µM (active); (protein: Stimulator of interferon genes protein, PDB entry 4loh) 0.11 µM (active); (protein: Stimulator of interferon genes protein, PDB entry 4loj) 0.3 µM (active). On to `Nc1ncnc2c1ncn2[C@@H]1O[C@@H]2CO[P+](O)(O)O[C@@H]3[C@H](O)[C@@H](CO[P+](O)(O)O[C@@H]1[C@@H]2O)O[C@H]3n1cnc2c1NC(N)NC2=O` (some centres undefined), for which, under “protein: Stimulator of interferon genes protein, PDB entry 4loi”, the Kd was 0.17 µM (active). On to `NC1NC(=O)c2ncn([C@@H]3O[C@@H]4CO[P+](O)(O)O[C@H]4[C@H]3O)c2N1` (some centres undefined), for which the Kd (protein: Diguanylate cyclase, PDB entry 4kg1) was 0.274 µM (active).

As for `CSCC[C@H](NC(=O)[C@@H]1CCCN1C(=O)[C@@H](NC(=O)[C@H](CCCNC(N)N)NC(=O)[C@H](CO)NC(=O)CN)[C@@H](C)O[P+](O)(O)O)C(=O)N[C@@H](Cc1ccc(O)cc1)C(=O)NCC(=O)O` (HELM PEPTIDE1{G.S.[NC(N)NCCC[C@H](N[*:1])C(=O)[*:2]].[C[C@@H](O[P+](O)(O)O)[C@H](N[*:1])C(=O)[*:2]].P.M.Y.G}$$$$V2.0), the Kd (protein: RNA polymerase-associated protein RTF1 homolog, PDB entry 4l1u) was 5.45 µM (active). On to `CC(C)C[C@H](NC(=O)[C@H](CC(C)C)NC(=O)[C@H](CCCNC(N)N)NC(=O)[C@H](CO)NC(=O)[C@H](CC(C)C)NC(=O)[C@H](CCCNC(N)N)NC(=O)[C@@H]1CCCN1C(=O)CN)C(=O)N[C@@H](CO)C(=O)N[C@@H](Cc1ccc(O)cc1)C(=O)N[C@@H](C)C(=O)O` (HELM PEPTIDE1{G.P.[NC(N)NCCC[C@H](N[*:1])C(=O)[*:2]].L.S.[NC(N)NCCC[C@H](N[*:1])C(=O)[*:2]].L.L.S.Y.A}$$$$V2.0), for which, under “protein: rat Tom20(translocases of outer mitochondrial membranes), PDB entry 1om2”, the Kd is 20 µM (active).

With `CC(C)[C@H](NC(=O)[C@H](CCC(=O)O)NC(=O)[C@H](C)NC(=O)[C@H](Cc1ccc(O)cc1)NC(=O)[C@H](CO)NC(=O)[C@@H]1CCCN1C(=O)[C@@H]1CCCN1C(=O)[C@H](C)NC(=O)[C@@H](N)CCC(=O)O)C(=O)O` (H-EAPPSYAEV-OH), the Kd (protein: 3rd WW domain of Human Nedd4, PDB entry 4n7h) is 3.3 µM (active).

In the case of `CC(C)C[C@@H](CO)NC(=O)[C@H](CO)NC(=O)[C@H](CCCNC(N)N)NC(=O)[C@H](CC(C)C)NC(=O)[C@H](CO)NC(=O)[C@H](C)NC(=O)[C@H](CC(C)C)NC(=O)[C@@H]1CCCN1C(=O)[C@H](Cc1ccc(O)cc1)NC(=O)[C@H](CC(C)C)NC(=O)[C@@H](N)CCC(=O)O` (H-ELYPLASL[Orn(CH(NH2)2)]S[Leu(ol)]), the Kd (protein: ALIX, PDB entry 2r05) is 7 µM (active). With `CC(C)C[C@H](NC(=O)[C@H](CO)NC(=O)[C@H](CCCNC(N)N)NC(=O)[C@H](CC(C)C)NC(=O)[C@H](CO)NC(=O)[C@@H](NC(=O)[C@H](CC(C)C)NC(=O)[C@@H]1CCCN1C(=O)[C@H](Cc1ccc(O)cc1)NC(=O)[C@H](CC(C)C)NC(=O)[C@@H](N)CCC(=O)O)[C@@H](C)O)C(=O)O` (H-ELYPLTSL[Orn(CH(NH2)2)]SL-OH), under “protein: ALIX, PDB entry 2r02”, the Kd was 8 µM (active).

The term Kd denotes the equilibrium constant for the complex coming apart.
